Laboratory results from PubChem BioAssay AID686915 (National Center for Advancing Translational Sciences (NCATS), 2013).
Values joined by “and” are separate entries in the source; they are usually repeats but may differ in a detail not shown here. Equal entries are not always repeated. Records with an inconclusive call do not appear. Unmarked numbers belong to inactive results. Active and inactive are the calls of the source. Calls come from the whole dose curve; as a rule, active = well fitted inhibition curve with a large enough effect; inconclusive = small, poorly fitted or top-dose-only effect; inactive = no such curve, though single readings can be large or run the other way.

Assay: qHTS screen for inhibitors of ELG1-dependent DNA repair in human embryonic kidney (HEK293T) cells expressing luciferase-tagged ELG1: MMS Stimulated Assay for probe SAR
Settings: HEK293T ELG1-luciferase reporter, 16 h; series mostly up to 46.1 µM; activity change, negative = inhibition: at the top concentration
Excerpt: Cancer cells divide rapidly compared to normal cells in the body. During cell division, cancer cells need to duplicate their genome by DNA replication. The failure of genome duplication leads to cancer cells' death. Therefore, inhibitors of DNA replication could specifically kill cancer cells. Based on this concept, many chemotherapeutic agents were developed and have been used to treat cancer patients. However, there are a limited number of agents available in the clinical setting, and some of those that do exist have low efficacy and severe side effects. Therefore, if we can find the compounds that effectively block DNA replication either by directly damaging DNA or by inhibiting other cellular mechanisms, the options for cancer treatment will be broadened. With this in mind, we developed a quantitative high-throughput ELG1-luciferase reporter gene assay. Small molecules that specifically block ELG1 function in response to DNA damage can be identified by monitoring the suppression of luciferase activity. Since ELG1 defines a pathway for repairing DNA damage, agents blocking ELG1 function can be used to sensitize cancer cells to chemotherapeutic agents whose mechanism of action involves the induction of DNA damage. NIH Molecular Libraries Probe Production Network [MLPCN] NIH Chemical Genomics Center [NCGC] MLPCN Grant: R03 MH092164 Assay Provider: Kyungjae Myung, NHGRI, NIH
ELG1-luc HEK293T cells will be seeded in 1536-well plates at a density of 2,000 cells / well. Approximately 5 hours after plating, compounds will be added to the plate by pin tool transfer and MMS will be added by FRD dispenser (final concentration of MMS = 10 µM). 16 hours following the addition of the compounds, luciferase activity will be measured using Amplight reagent.

SMILES | Potency | activity change, negative = inhibition [%]
N#Cc1cnccc1-c1nc(Nc2ccc(F)c(F)c2)c2ccccc2n1 | 5.26 µM (active) | –
COc1nccc(-c2nc(Nc3ccc(F)c(F)c3)c3ccccc3n2)c1Cl | – | 17.5
Fc1ccc(-c2nc(-c3ccncc3)nc3ccccc23)cc1F | – | 5.29
Fc1cc(-c2nc(Nc3ccc(F)c(F)c3)c3ccccc3n2)ccn1 | – | -19.4
Fc1ccc(Nc2nc(-c3ccncc3)nc3ccccc23)cc1F | – | -12.5
COc1ccc(Nc2nc(-c3ccncc3)nc3ccccc23)cc1F | – | -8.77
Fc1ccc(Nc2nc(-c3ccnc(C(F)(F)F)c3)nc3ccccc23)cc1F | 18.7 µM (active) | –
COc1ccc(-c2ccc(Nc3nc(-c4ccncc4)nc4ccccc34)cc2F)cc1F | – | 3.92
Fc1cccc(-c2ccc(Nc3nc(-c4ccncc4)nc4ccccc34)cc2F)c1 | – | 8.75
COc1cc(Nc2nc(-c3ccncc3)nc3ccccc23)ccc1NS(C)(=O)=O | – | -8.84
O=[N+]([O-])c1ccc(-c2nc(Nc3ccc(F)c(F)c3)c3ccccc3n2)cc1 | – | -7.96
COc1cc(Nc2nc(-c3ccncc3)nc3ccccc23)ccc1F | 23.5 µM (active) and 20.9 µM (active) | –
